# Test results as given in paper PMC7862700, “An all-to-all approach to the identification of sequence-specific readers for epigenetic DNA modifications on cytosine”.
# Columns and labels:
# Test in all cases: DAPPL (digital affinity profiling via proximity ligation, sequencing); 10 mM Tris-HCl pH 7.5, 50 mM NaCl, 1 mM DTT, 4% glycerol, room temperature, 30 min; GST-TFs on glutathione beads, 16-mer random dsDNA library, 0.1% formaldehyde crosslink after washing; high values mean tight binding
# Settings in all cases: protein: recombinant; tags: N-terminal GST; dsDNA, one strand shown
# FLI1 = biological target: T1, FLI1 (Homo sapiens, UniProt Q01543 1-452)
# T1 sequence: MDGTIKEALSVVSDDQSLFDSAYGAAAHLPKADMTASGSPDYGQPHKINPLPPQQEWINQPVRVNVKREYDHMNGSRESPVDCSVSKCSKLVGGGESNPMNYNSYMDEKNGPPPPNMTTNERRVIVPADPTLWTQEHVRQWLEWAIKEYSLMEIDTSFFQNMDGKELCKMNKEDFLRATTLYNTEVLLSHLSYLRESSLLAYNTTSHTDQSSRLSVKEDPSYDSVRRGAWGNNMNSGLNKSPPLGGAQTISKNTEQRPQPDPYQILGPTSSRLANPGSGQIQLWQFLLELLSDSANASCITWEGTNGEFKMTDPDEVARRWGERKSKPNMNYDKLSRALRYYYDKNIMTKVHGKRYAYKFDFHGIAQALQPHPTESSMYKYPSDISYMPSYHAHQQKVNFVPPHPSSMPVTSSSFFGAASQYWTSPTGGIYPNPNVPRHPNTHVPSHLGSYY
# In short: (§1)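 GST fusions of human transcription factors were expressed in yeast and captured with glutathione beads. Once given DNA barcodes and pooled alongside a tag-only sample, they were incubated for 30 min at room temperature with 200 nmole of a random double-stranded 16-mer DNA library in Tris/NaCl/DTT/glycerol buffer, then washed, crosslinked (0.1% formaldehyde), proximity-ligated, PCR-amplified and sequenced on an Illumina NextSeq500. The binding signal of each hexamer is its read frequency for a factor divided by its frequency for the tag-only sample.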
# ELK1 = biological target: T2, ELK1 (Homo sapiens, UniProt P19419 1-428)
# T2 sequence: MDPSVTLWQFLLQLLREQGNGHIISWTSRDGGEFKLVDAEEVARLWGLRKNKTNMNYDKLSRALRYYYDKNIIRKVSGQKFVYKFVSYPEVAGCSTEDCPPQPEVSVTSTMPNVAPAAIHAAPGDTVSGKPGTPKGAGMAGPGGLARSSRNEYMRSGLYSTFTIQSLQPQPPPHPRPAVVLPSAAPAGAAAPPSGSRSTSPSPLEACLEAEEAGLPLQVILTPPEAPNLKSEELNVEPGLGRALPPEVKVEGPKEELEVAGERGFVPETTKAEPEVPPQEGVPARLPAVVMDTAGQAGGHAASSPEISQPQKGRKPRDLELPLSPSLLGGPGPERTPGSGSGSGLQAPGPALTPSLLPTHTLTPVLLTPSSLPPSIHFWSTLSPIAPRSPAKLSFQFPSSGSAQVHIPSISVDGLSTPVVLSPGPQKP
# In short: as §1
# GABPA = biological target: T3, GABPA (Homo sapiens, UniProt Q06546 1-454)
# T3 sequence: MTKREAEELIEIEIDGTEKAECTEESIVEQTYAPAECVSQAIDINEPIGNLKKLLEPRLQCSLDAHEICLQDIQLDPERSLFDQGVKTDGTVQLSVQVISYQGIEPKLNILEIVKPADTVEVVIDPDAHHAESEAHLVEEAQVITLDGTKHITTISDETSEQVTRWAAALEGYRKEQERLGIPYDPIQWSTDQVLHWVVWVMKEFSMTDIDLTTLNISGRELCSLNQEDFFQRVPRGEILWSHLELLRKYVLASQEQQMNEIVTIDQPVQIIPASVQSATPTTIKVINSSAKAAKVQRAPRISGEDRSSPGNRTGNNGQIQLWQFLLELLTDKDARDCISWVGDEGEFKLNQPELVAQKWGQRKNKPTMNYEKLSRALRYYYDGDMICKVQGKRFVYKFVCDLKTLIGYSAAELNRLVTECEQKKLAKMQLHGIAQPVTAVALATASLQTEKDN
# In short: as §1
# ERG = biological target: T4, ERG (Homo sapiens, UniProt P11308 1-479)
# T4 sequence: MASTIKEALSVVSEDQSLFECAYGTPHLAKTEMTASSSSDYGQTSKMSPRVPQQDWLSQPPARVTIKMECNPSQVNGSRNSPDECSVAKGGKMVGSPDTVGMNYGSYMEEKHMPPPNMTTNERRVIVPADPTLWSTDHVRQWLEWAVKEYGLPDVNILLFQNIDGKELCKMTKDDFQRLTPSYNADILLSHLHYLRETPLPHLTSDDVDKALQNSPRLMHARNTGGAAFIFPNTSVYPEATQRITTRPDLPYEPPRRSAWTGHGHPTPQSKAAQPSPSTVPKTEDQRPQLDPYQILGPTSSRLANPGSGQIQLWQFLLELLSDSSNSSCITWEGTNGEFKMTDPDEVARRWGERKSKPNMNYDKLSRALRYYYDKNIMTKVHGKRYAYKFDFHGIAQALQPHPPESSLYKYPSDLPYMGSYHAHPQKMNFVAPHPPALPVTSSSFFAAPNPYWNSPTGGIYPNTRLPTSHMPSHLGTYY
# In short: as §1
# ELF1 = ELF1 (Homo sapiens, UniProt P32519 1-619)
# Sequence of ELF1 (P32519 whole entry): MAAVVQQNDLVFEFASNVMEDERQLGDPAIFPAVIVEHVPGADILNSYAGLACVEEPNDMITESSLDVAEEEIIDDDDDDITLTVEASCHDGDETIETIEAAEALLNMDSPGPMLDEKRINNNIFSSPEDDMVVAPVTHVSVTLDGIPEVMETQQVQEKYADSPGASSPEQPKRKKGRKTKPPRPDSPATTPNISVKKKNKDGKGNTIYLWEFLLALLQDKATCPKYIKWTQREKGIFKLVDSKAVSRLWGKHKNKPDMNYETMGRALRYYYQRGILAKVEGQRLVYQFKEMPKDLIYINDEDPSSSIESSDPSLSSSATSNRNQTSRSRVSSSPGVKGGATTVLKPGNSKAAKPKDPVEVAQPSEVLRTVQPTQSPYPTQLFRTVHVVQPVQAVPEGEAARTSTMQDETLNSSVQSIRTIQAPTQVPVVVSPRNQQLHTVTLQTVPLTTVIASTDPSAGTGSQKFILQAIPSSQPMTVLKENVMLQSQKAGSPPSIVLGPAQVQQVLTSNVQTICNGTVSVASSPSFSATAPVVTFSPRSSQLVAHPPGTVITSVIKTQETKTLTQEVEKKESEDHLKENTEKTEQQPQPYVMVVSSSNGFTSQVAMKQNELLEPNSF
# In short: as §1
# EHF = biological target: T5, EHF (Homo sapiens, UniProt Q9NZC4 1-300)
# T5 sequence: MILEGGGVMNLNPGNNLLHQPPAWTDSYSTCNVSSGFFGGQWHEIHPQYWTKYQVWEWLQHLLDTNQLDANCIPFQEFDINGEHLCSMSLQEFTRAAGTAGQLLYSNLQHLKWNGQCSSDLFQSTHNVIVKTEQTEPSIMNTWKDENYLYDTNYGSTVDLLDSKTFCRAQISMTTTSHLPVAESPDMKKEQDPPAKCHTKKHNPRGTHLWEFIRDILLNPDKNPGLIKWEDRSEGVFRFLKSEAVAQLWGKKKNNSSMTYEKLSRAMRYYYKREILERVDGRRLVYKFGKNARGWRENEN
# In short: as §1
# SPI1 = SPI1 (Homo sapiens, UniProt P17947 1-270)
# In short: as §1
# SPIB = SPIB (Homo sapiens, UniProt Q01892 1-262)
# Sequence of SPIB (Q01892 whole entry): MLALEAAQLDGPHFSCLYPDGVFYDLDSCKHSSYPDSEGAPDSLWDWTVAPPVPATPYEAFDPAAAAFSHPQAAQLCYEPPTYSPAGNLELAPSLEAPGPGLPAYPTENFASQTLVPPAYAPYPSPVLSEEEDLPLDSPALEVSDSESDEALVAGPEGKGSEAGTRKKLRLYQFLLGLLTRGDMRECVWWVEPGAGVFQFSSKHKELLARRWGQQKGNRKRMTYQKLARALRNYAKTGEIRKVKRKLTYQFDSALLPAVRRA
# In short: as §1
# ELK3 = biological target: T6, ELK3 (Homo sapiens, UniProt P41970 1-407)
# T6 sequence: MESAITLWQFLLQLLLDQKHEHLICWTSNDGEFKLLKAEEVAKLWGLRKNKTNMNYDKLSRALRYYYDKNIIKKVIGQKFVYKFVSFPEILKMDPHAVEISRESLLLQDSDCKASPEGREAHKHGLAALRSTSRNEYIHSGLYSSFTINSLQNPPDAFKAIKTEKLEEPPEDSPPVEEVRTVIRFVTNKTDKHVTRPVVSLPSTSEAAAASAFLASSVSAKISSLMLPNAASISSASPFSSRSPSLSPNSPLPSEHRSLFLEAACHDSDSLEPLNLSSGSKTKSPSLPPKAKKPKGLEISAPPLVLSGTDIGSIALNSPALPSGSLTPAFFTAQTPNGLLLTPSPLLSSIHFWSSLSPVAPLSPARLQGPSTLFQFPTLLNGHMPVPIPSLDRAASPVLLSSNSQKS
# In short: as §1
sequence,measurement,setting,value
TGCACT,binding signal,FLI1,"1.37 fold enrichment (6-mer frequency, TF over GST control)"
same,binding signal,ELK1,"1.58 fold enrichment (6-mer frequency, TF over GST control)"
same,binding signal,GABPA,"1.4 fold enrichment (6-mer frequency, TF over GST control)"
same,binding signal,ERG,"1.43 fold enrichment (6-mer frequency, TF over GST control)"
same,binding signal,ELF1,"1.42 fold enrichment (6-mer frequency, TF over GST control)"
same,binding signal,EHF,"1.3 fold enrichment (6-mer frequency, TF over GST control)"
same,binding signal,SPI1,"1.68 fold enrichment (6-mer frequency, TF over GST control)"
same,binding signal,SPIB,"1.21 fold enrichment (6-mer frequency, TF over GST control)"
same,binding signal,ELK3,"1.26 fold enrichment (6-mer frequency, TF over GST control)"
